# Anthrax LF inh2 – anthrax lethal factor protease inhibition; AID 588501; 360,000 tested, 0.12% active; multiplex microsphere protease cleavage assay, LF; inhibition, % at 10 µM; P15917
# Target sequence (P15917 whole entry, looked up): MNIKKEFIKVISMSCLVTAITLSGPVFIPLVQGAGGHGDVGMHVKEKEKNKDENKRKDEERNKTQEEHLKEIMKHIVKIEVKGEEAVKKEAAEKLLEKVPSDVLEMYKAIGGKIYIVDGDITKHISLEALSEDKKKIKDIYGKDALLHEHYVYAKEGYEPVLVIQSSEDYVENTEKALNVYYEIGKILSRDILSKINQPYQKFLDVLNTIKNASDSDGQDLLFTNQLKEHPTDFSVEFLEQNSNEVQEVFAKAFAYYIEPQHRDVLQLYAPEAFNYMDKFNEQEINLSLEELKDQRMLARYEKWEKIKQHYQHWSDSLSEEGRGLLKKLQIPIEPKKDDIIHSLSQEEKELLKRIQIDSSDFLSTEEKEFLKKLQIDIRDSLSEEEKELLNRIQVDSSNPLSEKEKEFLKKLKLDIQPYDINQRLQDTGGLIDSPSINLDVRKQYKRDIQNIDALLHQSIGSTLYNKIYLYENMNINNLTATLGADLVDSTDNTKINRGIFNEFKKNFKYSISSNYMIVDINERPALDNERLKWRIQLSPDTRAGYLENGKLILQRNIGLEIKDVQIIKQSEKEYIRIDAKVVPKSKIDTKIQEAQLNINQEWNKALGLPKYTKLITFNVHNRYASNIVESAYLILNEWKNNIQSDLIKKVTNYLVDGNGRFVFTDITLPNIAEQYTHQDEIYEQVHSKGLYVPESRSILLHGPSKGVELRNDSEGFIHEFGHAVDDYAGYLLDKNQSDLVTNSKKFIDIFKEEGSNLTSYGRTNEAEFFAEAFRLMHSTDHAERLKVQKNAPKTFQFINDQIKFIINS
# Autofluor counter – compound fluorescence in toxin protease inhibitor counterscreen; compound autofluorescence counterscreen, microsphere flow cytometry; hits give high values; 360,000 tested, 3.1% active; AID 624483; fluorescence intensity (no concentration beside the values); in the data active = fluorescence intensity above about 16000; inconclusive = no clear call, values can overlap the other calls
# GDH-TPI counter – GDH-TPI coupled enzyme inhibition counter-screen. GDH-TPI coupled enzyme counterscreen, NADH absorbance. inhibition, % at 4.8 µM. 360,000 tested, 1.2% active. AID 588335; in the data active = inhibition above about 30%
# FBA Mtb inh – inhibits M. tuberculosis FBA enzyme; P9WQA3; purified M. tuberculosis FBA, fluorescence read-out; inhibition, % at 1 µM; 360,000 tested, 2.3% active; AID 588726; in the data active = inhibition above about 27%
# BoNT A protease – BoNT A light chain protease inhibition. multiplex microsphere protease substrate cleavage, flow cytometry. inhibition, % at 10 µM. 360,000 tested, 0.17% active. AID 588499
# BoNT-F LC inh – inhibitors of Botulinum neurotoxin F light chain protease | Multiplex microsphere protease cleavage assay, flow cytometry | inhibition, % at 10 µM | 360,000 tested, 0.22% active; in the data active = inhibition above about 35%, passing the limit was not always enough; inconclusive = no clear call, values can overlap the other calls
# Hits are given with their value; n = inactive; u = inconclusive; x = no result shown; + = active, no number. Hits are enriched below; roughly 6.7% of the tested compounds scored in any of these assays. Cut-off read from the data, not from the text of the source, unless noted: active = inhibition above about 30%; inconclusive = no clear call, values can overlap the other calls; inactive = below that.
SMILES,Anthrax LF inh2,Autofluor counter,GDH-TPI counter,FBA Mtb inh,BoNT A protease,BoNT-F LC inh
O=C(O)c1cccc2c1-c1ccc([N+](=O)[O-])cc1C2=O,n,n,n,n,n,n
COc1cc2c(cc1OC)CN(C(C)C(=O)Nc1ccc(NC(C)=O)cc1)CC2 (stereo not drawn),n,17392,n,n,n,n
Cc1ccc(-c2cc(C(=O)Nc3c(C)n(C)n(-c4ccccc4)c3=O)[nH]n2)c(O)c1,n,22384,n,n,u,n
CCOC(=O)C(=CNc1ccccc1C)C(=O)OCC,n,n,n,n,n,n
O=C(O)C1CCN(C(=O)CCN2C(=O)S/C(=C\c3ccccc3)C2=O)CC1,n,n,34.9,n,n,n
COc1cc(OC)nc(NC(C)=O)n1,n,23958,n,n,n,n
COc1cc(/C=C/C(=O)N2CCC=CC2=O)cc(OC)c1OC,n,n,35,n,n,n
CN(C)CCCNC(=O)C[C@H]1C[C@H](C(=O)N2CCOCC2)[C@@]2(C)c3[nH]c4ccc(Cl)cc4c3CCN2C1=O,n,n,n,n,n,n
O=C(CSc1ncccc1C(=O)O)NCCC1=CCCCC1,n,20428,n,n,n,n
CCN1/C(=C\C=C2\C(=O)N(C)C(=S)N2C)Sc2ccccc21,n,n,n,n,n,n
COC(=O)c1cnn(-c2ccc(F)cc2F)c1/C=N/NC(=S)NC(C)(C)C,52,n,36,n,n,u
CCOC(=O)c1nn(-c2ccc([N+](=O)[O-])cc2)cc1O,n,n,n,n,n,n
O=C(O)CNC(=S)N(Cc1ccccc1)Cc1cccs1,n,n,n,n,n,n
Cc1cc(C)c2nc(SCc3ccc([N+](=O)[O-])cc3)nc(C)c2c1,n,20592,n,n,u,n
CCOc1cc(/C=N/n2c(C)nnc2C)ccc1O,n,n,40,n,n,n
CCN(C(=O)CSc1nnc(Cc2ccccc2F)n1N)C1CCS(=O)(=O)C1 (stereo not drawn),n,n,n,n,n,n
COc1ccccc1NC(=O)c1cc[n+]([O-])cc1,n,n,n,n,n,n
CC(C)Oc1ccc(C(=O)NC2(C(F)(F)F)N=C3SCCN3C2=O)cc1 (stereo not drawn),n,20653,n,n,u,n
CCC(C)NC(=O)Nc1ccc2c(c1)N(C)C(=O)c1ccccc1S2 (stereo not drawn),n,16200,n,n,n,n
COc1ccc(/C=C(\NC(=O)c2ccc(OC)cc2)C(=O)Nc2ccc(C(=O)O)cc2)cc1,n,n,n,n,n,n
CCOC(=O)c1cc(C)sc1N1C(=O)C2C3C=CC(C3)C2C1=O (stereo not drawn),n,24106,n,n,n,n
Cc1c(/C=N/n2cnnc2)c2ccccc2n1CCOc1ccc(Cl)cc1,n,16355,n,n,n,n
O=C(c1ccc2c(c1)OCCO2)N1CCN(c2ccccn2)CC1,n,17835,n,n,n,n
CCOc1ccccc1NC(=O)CN(c1cc(C)cc(C)c1)S(=O)(=O)c1c(C)noc1C,n,n,n,n,n,n
Cc1cc(C)cc(Nc2nc(-c3ccc(S(=O)(=O)N4CCCC4)cc3)cs2)c1,n,n,n,n,n,n
SMILES,Anthrax LF inh2,Autofluor counter,GDH-TPI counter,FBA Mtb inh,BoNT A protease,BoNT-F LC inh
O=S(=O)(Nc1cc(Cl)ccn1)c1ccc(Cl)cc1,n,17683,n,n,n,n
O=C(COC(=O)c1cc(Cl)ccc1Cl)NC1CCCC1,n,n,n,n,n,n
COc1cccc(-n2nnc3c(=O)n(CC(=O)N4CCC(C)CC4)cnc32)c1,n,n,n,n,n,n
CCc1nnc(NS(=O)(=O)c2ccc(N/C=C\C(=O)c3cccc(OC)c3)cc2)s1,n,n,n,n,n,n
CC(=O)c1ccc(C(=O)NC2CCCN(Cc3ccc(Cl)cc3)C2)s1 (stereo not drawn),n,n,n,n,n,n
Cc1ccc(C(=O)NC(=S)Nc2ccc3[nH]c(=O)[nH]c3c2)cc1,n,n,n,n,n,n
Cc1cc(OCc2nn[nH]n2)c2c3c(c(=O)oc2c1)CCC3,n,19295,n,+,n,n
CCN(CC)S(=O)(=O)c1ccc(S(=O)(=O)N(CC(=O)Nc2ccccc2)Cc2ccco2)cc1,n,22492,n,n,n,n
COc1ccc(-c2nnc3sc(COc4ccc(C)cc4)nn23)cc1,n,n,n,n,n,u
O=C(c1ccccn1)N(Cc1cc2ccccc2[nH]c1=O)C1CCCCC1,n,n,n,+,n,n
C=CCN1C(=O)CSc2ccc(C(=O)NC3CCCCC3)cc21,n,n,n,n,n,n
Cc1ccc(C(=O)C[n+]2cccc3cc(C)ccc32)cc1,n,n,n,n,n,n
COc1ccc(C(=O)N(C)C2CCCN(Cc3ccccc3F)C2)cc1OC (stereo not drawn),n,n,n,n,n,n
CN(C)C(=O)N1CCN(C(=O)c2ccco2)CC1,n,n,n,n,n,n
Nc1nnnn1CC(=O)OCc1cccc(Br)c1,n,23207,n,n,u,n
CC1(C(=O)NC2CCCCCCC2)CCC(=O)N1Cc1cccs1 (stereo not drawn),n,16346,n,n,n,n
Cc1ccc(S(=O)(=O)c2c(C)cc(C)nc2Cl)c(C)c1,n,22797,n,n,u,n
CCOc1cc(/C=N/N=C2/NC(=O)C(CC(=O)O)S2)ccc1OCc1ccccc1Cl (stereo not drawn),n,n,40,n,n,n
COc1ccc(-c2nc3ccccc3c(=O)o2)cc1,n,n,n,n,n,n
COc1ccc(CNC(=O)Cn2nc(-c3ccc4c(c3)OCCO4)ccc2=O)cc1,n,n,n,n,n,n
CC1CCC/C(=N\NC(=S)NCc2ccccc2)C1 (stereo not drawn),n,n,n,n,n,n
O=C(Cn1c(CC(=O)N2CCCC2)nc2ccccc21)NCc1ccccc1,n,24078,n,n,n,n
CCOc1ccc(S(=O)(=O)Nc2cccc(N(C)S(C)(=O)=O)c2)cc1,n,n,n,n,n,n
CSCCC(NC(=O)C1CCC(C)CC1)C(=O)NCCN1CCOCC1 (stereo not drawn),n,22383,n,n,n,n
CCN(C(=O)c1cc2ccccc2oc1=O)c1ccccc1,n,u,n,n,n,n
SMILES,Anthrax LF inh2,Autofluor counter,GDH-TPI counter,FBA Mtb inh,BoNT A protease,BoNT-F LC inh
CC(=O)Nc1ccc(/C=N/NC(=S)NC(C)C)cc1,n,n,40.4,n,n,n
COc1ccc(OCC(O)CNC(=O)c2ccccc2C(=O)O)cc1 (stereo not drawn),n,n,n,n,n,n
CCC(C)[C@H](NC(=O)NCC1CCCO1)C(=O)OC (stereo partly drawn),n,24826,n,n,n,n
O=C(OCc1cc2ccccc2[nH]c1=O)C1CCCCC1,n,n,n,n,n,n
Cc1ccc(NC(=O)Cn2c([N+](=O)[O-])cnc2C)cc1,n,n,n,n,n,n
COc1cc2cc(CN(C(=O)NC3CCCCC3)C3CCCC3)c(=O)[nH]c2cc1OC,n,n,n,n,n,n
